According to PubChem BioAssay (NCATS):
Results filed as inconclusive are left out. Calls follow the shape of the dose curve; as a rule, active = well fitted inhibition curve with a large enough effect; inconclusive = small, poorly fitted or top-dose-only effect; inactive = flat fitted curve, though single readings scatter.

Tested on: CP201
Test: qHTS profiling for inhibitors of Plasmodium falciparum proliferation (AID 504749);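 also: 0% = DMSO vehicle and full inhibition = artemisinin control; nearly all actives have a fitted effect of over 60% in size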
Settings: P. falciparum in erythrocytes, SYBR Green DNA, 72 h; series mostly up to 12.8 µM; activity, negative = inhibition: at the top concentration
Summary of the method: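 Each compound contacts P. falciparum-infected red blood cells for 72 h at 37 C; lysis buffer (Tris, EDTA, saponin, Triton X, SYBR Green I) is added and fluorescence measured next morning; values normalized to controls.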

activity, negative = inhibition, inactive:
CC1(C)S[C@H]2C(NC(=O)[C@@H](N)c3ccc(O)cc3)C(=O)N2[C@@H]1C(=O)O (stereo partly drawn) -1.1% [at 28.7 µM], CN(C)CCc1c[nH]c2ccc(CC3COC(=O)N3)cc12 (stereo not drawn) -3.3% [at 28.7 µM], C[C@@]12CCC(=O)C=C1C=CC1C2CC[C@]2(C)C1CC[C@@]21CCC(=O)O1 (stereo partly drawn) 0.323% [at 28.7 µM], NC(CCC(=O)N[C@@H](CS)C(=O)NCC(=O)O)C(=O)O (stereo partly drawn) -18.3% [at 28.7 µM], CC(C)Oc1ccc2c(=O)cc(-c3ccccc3)oc2c1 -11.7% [at 28.7 µM], CCCCCCCCCc1ccc(OCCOCCOCCOCCOCCOCCOCCOCCOCCO)cc1 -15.8% [at 28.7 µM], CC(=O)O[C@@]1(C(C)=O)CCC2C3CC(C)C4=CC(=O)CC[C@@]4(C)C3CC[C@]21C (stereo partly drawn) -4.08% [at 28.7 µM], N[C@@H]1C(O)OC(CO)C(O)C1O (stereo partly drawn) -7.19% [at 28.7 µM], CC(=O)OCC(=O)[C@@]12OC3(CCCC3)OC1CC1C3CCC4=CC(=O)C=C[C@@]4(C)[C@]3(F)C(O)C[C@]12C (stereo partly drawn) -3.61% [at 28.7 µM], C=Cc1c(C)/c2[n-]/c1=C\c1[n-]c(c(CC)c1C)/C=c1\[n-]c3c(c1C)C(=O)C(C(=O)[O-])C=3c1[n-]c(c(C)c1CCC(=O)[O-])\C=2.[Cu].[Na+].[Na+] (stereo not drawn) 0.454% [at 28.7 µM], CC(=O)[C@]1(O)CCC2C3C=C(Cl)C4=CC(=O)C5CC5[C@@]4(C)C3CC[C@]21C (stereo partly drawn) -5.73% [at 28.7 µM], COC1OC(CO)C(OC2OC(C(=O)O)C(OC3OC(COS(=O)(=O)O)C(OC4OC(C(=O)O)C(OC5OC(CO)C(OC6OC(C(=O)O)C(OC7OC(COS(=O)(=O)O)C(OC8OC(C(=O)O)=C[C@H](O)C8OS(=O)(=O)O)C(O)C7NC(C)=O)[C@@H](O)C6O)C(O)C5NC(C)=O)[C@@H](O)C4O)C(O)C3NC(C)=O)[C@@H](O)C2O)C(O)C1NC(C)=O (stereo partly drawn) 0.117% [at 28.7 µM], C[C@@]12C=CC(=O)C=C1CCC1C3CC(O)[C@@](O)(C(=O)CO)[C@]3(C)CC(O)[C@]12F (stereo partly drawn) 3.68% [at 28.7 µM], CCC1OC(=O)C(C)[C@@H](O[C@H]2C[C@@](C)(OC)C(O)C(C)O2)C(C)[C@@H](O[C@@H]2OC(C)CC(N(C)C)C2O)[C@@](C)(O)CC(C)C(=O)[C@@H](C)C(O)[C@]1(C)O (stereo partly drawn) -0.356% [at 28.7 µM], CC1C2CCC3C4CC=C5CC(N(C)C)CC[C@@]5(C)C4CC[C@@]32CN1C (stereo partly drawn) -0.255% [at 28.7 µM], COC1CC(O[C@H]2/C(C)=C/CC3CC(C[C@]4(CCC(C)C(C5CCCCC5)O4)O3)OC(=O)[C@H]3C=C(C)/C(=N/O)C4OC/C(=C\C=C\[C@@H]2C)[C@@]43O)OC(C)C1O (stereo partly drawn) -9.4% [at 28.7 µM], CCC(C)C(=O)OC1CC(O)C=C2C=CC(C)C(CCC(O)CC(O)CC(=O)O)C21 (stereo not drawn) 2.08% [at 28.7 µM], OCC1OC(n2cnc3c(=S)nc[nH]c32)C(O)C1O (stereo not drawn) -1.68% [at 28.7 µM]
